In PubChem BioAssay (Tox21) one finds Potency and cytotoxicity increase data, which are given here for 22 molecules.

Several values for one entry are separate records, joined by “and”; a condition that tells them apart may be missing. Equal values may be shown once. Records with an inconclusive call do not appear. A call without a number means that no potency is given here. A structure can be active in one record and inactive in another. Activity calls are given as the source filed them. Calls come from the whole dose curve; as a rule, active = well fitted activation curve with a large enough effect in the repeat runs; inconclusive = weak or mixed curves; inactive = flat fitted curve, though single readings scatter.
Potency is the fitted concentration of half-maximal effect.

This assay is described as follows: A CellTox Green Cytotoxicity Assay to monitor cytotoxicity in HepG2 cells - 32 hour (AID 1224883). Note: nearly all actives have a fitted effect of over 50% in size. The settings on record: CellTox Green fluorescence; series mostly up to 76.8 µM. From the text:
National Center for Advancing Translational Sciences [NCATS]
NIH Chemical Genomics Center [NCGC]
U.S. Environmental Protection Agency [EPA]
National Institutes of Environmental Health Sciences [NIEHS]
National Toxicology Program [NTP]
Cell-based models are critical for drug discovery. Determining the natural cytotoxic effects resulting from test compounds is an essential research activity. A CellTox Green Cytotoxicity Assay to monitor cytotoxicity in real time of continues cell culture during 40 hours of the compound treatment was used to screen Tox21 10K library compounds in HepG2 cells. CellTox Green Cytotoxicity Assay is a nonlytic, homogeneous, biofluorescent method to measure cytotoxicity in cell culture after experimental manipulation. The assay system uses a proprietary asymmetric cyanine dye that is excluded from viable cells but preferentially stains the dead cell's DNA. […] Viable cells produce no appreciable increases in fluorescence. Therefore, the fluorescence signal produced by the binding interaction with dead cell DNA is proportional to cytotoxicity.
The mixture of HepG2 cell suspension and reagents were dispensed at 600cells/6 ul/well in 1536-well tissue culture treated black solid bottom plates using a Multidrop dispenser. After the assay plates were incubated at a 37 C/5% CO2 incubator for 5 hours, 23 nL of compounds dissolved in DMSO, positive and negative controls was transferred to the assay plate by a pintool work station. The plates were incubated at 37 C for 40 hours. The fluorescence intensity were measured at 0h, 8h, 16h, 24h, 32h and 40h time points using ViewLux plate reader during compound treatment.
As for `CN1CSC(=S)N(C)C1`, the Potency was 10.9 µM (active) and 21.8 µM (active). Same read-out and setting: with `Nc1ccc([N+](=O)[O-])cc1` the figure was 43.6 µM (active); with `C[C@]12CC[C@@H](O)C[C@@H]1CC[C@@H]1[C@@H]2CC[C@]2(C)C(=O)CC[C@@H]12`, “inactive”. In the case of `COc1cc(OC)c(OC)cc1C=O`, the Potency entry was “inactive”. For `O=C(c1ccccc1)C(Cl)Cl`, the Potency result is “inactive”. On to `O=C(Nc1ccccc1-c1ccc(Cl)cc1)c1cccnc1Cl`, for which the Potency was 46.3 µM (active). As to `O=[N+]([O-])c1c(Cl)c(Cl)cc(Cl)c1Cl`, the Potency was 54.9 µM (active). For `CNC(=O)Oc1cc(C)c(SC)c(C)c1`, the Potency result is “inactive”. Same read-out and setting: the same measure for `OCC(c1ccc(Cl)cc1)c1ccc(Cl)cc1`: 38.9 µM (active); for `CCOC(=O)C(O)(c1ccc(Cl)cc1)c1ccc(Cl)cc1`: “inactive and 43.6 µM (active)”; for `Cc1ccc(N(SC(F)(Cl)Cl)S(=O)(=O)N(C)C)cc1`: 6.92 µM (active). The same measure, in the same setting: with `CC(c1ccccc1)(c1ccc(O)cc1)c1ccc(O)cc1` the figure was 43.6 µM (active). For `O=S(=O)(C(Cl)(Cl)Cl)C(Cl)(Cl)Cl`, the Potency was 24.5 µM (active). For the molecule `CCN(CC)C(=O)Cl`, the Potency entry is “inactive”. With `N#Cc1cc([N+](=O)[O-])ccc1N`, the Potency result was “inactive”.

As for `COc1ccc(C(c2ccc(OC)cc2)C(Cl)(Cl)Cl)cc1`, the Potency result is “inactive”. On to `O=C1C(I)=CC(=C(c2cc(I)c(O)c(I)c2)c2ccccc2C(=O)O)C=C1I`, for which the Potency entry is “inactive”. Consider `OC(Cc1ccccc1Cl)(Cn1[nH]cnc1=S)C1(Cl)CC1` (configuration not stated), for which the Potency result was “inactive”. Turning to `Cc1ccc2nc3sc(=O)sc3nc2c1`, the cytotoxicity increase was -5.02% [at 15.8 µM] (inactive). Consider `CO/C=C(/C(=O)OC)c1ccccc1Oc1cc(Oc2ccccc2C#N)ncn1`, for which the Potency entry was “inactive”. On to `c1ccc2c(c1)Sc1ccccc1N2CC1CN2CCC1CC2` (configuration not stated), for which the Potency is 21.3 µM (active).

As to `Oc1c(I)cc(I)cc1I`, the Potency result was “inactive”.
